Reference: PubChem BioAssay (NCI)
Values joined by “and” are separate entries in the source; they are usually repeats but may differ in a detail not shown here. Identical values can stand only once. Compounds without any hit were thinned out: in the full panel of roughly 83,000, 20% have a hit.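 Negative percent growth values reflect cell death: -40 means 40% of the cells present at the start died, and -100 means all died.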 Active and inactive are the calls of the source. Rule for the calls: active = growth percent below 10; inactive = the rest.

What follows are compounds tested on KM12 colon (assay: NCI-60 one-dose screen, 48 h (100 = growth as untreated, 0 = no growth, -100 = all killed)). Settings: 10 µM unless noted.
For CN1CCN(C(=O)Oc2cc3c(c4ccccc24)[C@H](CCl)CN3C(=O)c2cc3cc(OCCCN4CCC4)ccc3[nH]2)[C@H]2CSSC[C@H]21, the growth was 2.01% (active). In the case of N#Cc1cc(-c2ccc3ncnc(N4CCc5cc(F)c(Cl)cc54)c3c2)cnc1N, the growth is reported as 67.2% (inactive). CC1=NN(C2=NC(=O)C(CC(=O)Nc3ccccc3C(F)(F)F)S2)C(c2ccc(N(C)C)cc2)C1 (stereo not drawn) was tested, and the growth was 39% (inactive). In the case of O=C1Nc2ccccc2/C1=C/C(=O)c1cc2ccccc2oc1=O, the growth is reported as 95.9% (inactive). For Cc1ccccc1NC(=O)c1cccc(NC(=O)CCl)c1, the growth was 77.3% (inactive). In the case of Cn1cc(-c2cc(N)n3nc(-c4c[nH]c5ccccc45)cc3n2)c2cc(Br)ccc21, the growth is reported as -79.3% (active). With Nc1nc2cc(-c3ccc4ncnc(NCc5ccccc5)c4c3)ccc2o1 the growth was 25.4% (inactive). With O=C(N/N=C/c1ccc(-c2cccc([N+](=O)[O-])c2)s1)c1[nH]c2ccc(Br)cc2c1-c1ccccc1 the growth was 109% (inactive). Cc1nc(Nc2ccccn2)sc1C1=NNC(c2ccccc2F)C1 (stereo not drawn) was tested, and the growth was 23.4% (inactive). For CC(C)(C)c1ccc(OCc2nc3ccccc3n2-c2cccc(N)c2)cc1, the growth was 54.5% (inactive) and 105% (inactive). With CC1=C(C(=O)OCc2ccccc2)C(c2cccc3ccccc23)n2c(nc3ccccc32)N1 (stereo not drawn) the growth was 19.1% (inactive). For Cc1cc(=O)oc2cc(OCC(O)CNN3C(=O)c4cccc5c(N6CCN(C)CC6)ccc(c45)C3=O)ccc12 (stereo not drawn), the growth was 90.8% (inactive). CN(C)CCOc1ccc(C(=O)C2[C@H](c3ccc(Cl)cc3)[C@@H](c3ccccc3)NC23C(=O)Nc2ccc(Cl)cc23)cc1 (stereo partly drawn) was tested, and the growth was -67.1% (active). O=C1Nc2cc(-c3ccc(NS(=O)(=O)c4ccc(-c5ccccc5)cc4)cc3)ccc2/C1=C/c1ccc[nH]1 was tested, and the growth was 34.2% (inactive). In the case of CCCSc1nnc(-c2sc3nc4ccccc4n3c2C)o1, the growth is reported as 101% (inactive). COc1ccc2[nH]c(O)c(N=Nc3nc(-c4ccc(C#N)cc4)cs3)c2c1 was tested, and the growth was 78.4% (inactive). With CCOc1ccc2[nH]c(=O)c(C(c3nnnn3CC3CCCO3)N3CCN(Cc4ccccc4)CC3)cc2c1 (stereo not drawn) the growth was 101% (inactive). Cc1cccc(NCC(=O)N2CCN(c3ncnc4c3cnn4-c3ccccc3)CC2)c1 was tested, and the growth was 40.6% (inactive). In the case of COc1ccc(NC(=O)CSc2nnc(-c3ccc(-c4nc5ccc(Cl)cc5[nH]4)cc3)o2)cc1, the growth is reported as 29.6% (inactive). In the case of N/C(=N\c1nc2ccccc2s1)NC(=O)Nc1ccccc1[N+](=O)[O-], the growth is reported as 1.31% (active). With N#CC1=C(c2cccs2)Nc2c(c(-c3ccccc3)nn2-c2ccccc2)C12C(=O)Nc1ccc(Cl)cc12 (stereo not drawn) the growth was 15.3% (inactive). For Cn1cc(-c2cc3nc(-c4cn(C)c5ncccc45)cc(N)n3n2)c2cc(F)ccc21, the growth was 61.8% (inactive). C#CCN(C)CCCOc1ccc(N(C)C(=O)c2cc(C(C)C)c(O)cc2O)cc1Cl was tested, and the growth was 5.69% (active). With COc1cc(NC(=O)CSc2nnc(-c3ccc(-c4nc5ccc(Cl)cc5[nH]4)cc3)o2)cc(OC)c1OC the growth was 30.8% (inactive). With CS(=O)(=O)Nc1cc(-c2ccc3ncnc(N4CCc5cc(F)c(Cl)cc54)c3c2)cnc1Cl the growth was 14.2% (inactive). For CC1=C(C(=O)Nc2ccccc2)C(c2cccc3ccccc23)n2c(nc3ccccc32)N1 (stereo not drawn), the growth was 89.9% (inactive). With COc1cc(C2CC(c3ccc(C(F)(F)F)cc3)=Nc3c(N)nc(N)nc3N2)ccc1Oc1nc(Nc2ccc(F)cc2)nc(N(C)C)n1 (stereo not drawn) the growth was 32.6% (inactive). For C[C@@H]1[C@H]2C[C@@H](C[C@H]1NCc1nc3ccccc3n1C1CCCCCC1)C2(C)C, the growth was 68.6% (inactive). For CS(=O)(=O)Nc1cccc(-n2cnc3cc(-c4ccc(O)cc4)ccc32)c1, the growth was 26.6% (inactive). With COc1ccc2c(c1)C(=O)N(C)C2C1c2c(cc3c(c2OC)OCO3)CCN1C (stereo not drawn) the growth was 15.9% (inactive). CCOc1ccc(-c2cc(-c3cc(C(C)C)c(O)cc3C)nn2-c2ccc(S(N)(=O)=O)cc2)cc1 was tested, and the growth was 7.96% (active). In the case of O=C(c1ccc(O)cc1)C1[C@H](c2ccc(Cl)cc2)[C@@H](c2ccccc2)NC12C(=O)Nc1ccc(Br)cc12 (stereo partly drawn), the growth is reported as -25.4% (active). In the case of COc1cc(CNC(=O)C[C@H](C)CCC=C(C)C)ccc1OCc1cn(-c2ccccc2Cl)nn1, the growth is reported as 63% (inactive). For Cc1ccc(Cl)cc1NC(=O)Nc1nc2ccc([N+](=O)[O-])cc2s1, the growth was -2.73% (active). With COc1cc(/C=N/NC(=O)c2ccc(OCc3nc4ccc(C)cc4[nH]3)cc2)cc(OC)c1OC the growth was 57% (inactive). COc1ccccc1/C=C/c1cccc(NC(=S)NCCCCN(C)C)c1 was tested, and the growth was -52.9% (active). CC1(C)CC(=O)C2=C(C1)OC(N)=C(c1nc3ccccc3[nH]1)C2c1ccc(Cl)cc1 (stereo not drawn) was tested, and the growth was 36.7% (inactive) and 100% (inactive). O=C1CCC(N2C(=O)c3cccc(NCCCCCC(=O)N4CCN(c5ccc6nc7c(nc6c5C(F)(F)F)C(=O)c5ncccc5C7=O)CC4)c3C2=O)C(=O)N1 (stereo not drawn) was tested, and the growth was -49.6% (active).
